Structures are written as SMILES. Inconclusive results are not listed. Entries that show only a call come without a potency. Activity calls are given as the source filed them. Calls come from the whole dose curve; as a rule, active = well fitted activation curve with a large enough effect; inconclusive = small, poorly fitted or top-dose-only effect; inactive = no such curve, though single readings can be large or run the other way.
Potency is the fitted concentration of half-maximal effect.

Chain of Relaxin receptor 1 (Homo sapiens) (Q9HBX9 whole entry, looked up): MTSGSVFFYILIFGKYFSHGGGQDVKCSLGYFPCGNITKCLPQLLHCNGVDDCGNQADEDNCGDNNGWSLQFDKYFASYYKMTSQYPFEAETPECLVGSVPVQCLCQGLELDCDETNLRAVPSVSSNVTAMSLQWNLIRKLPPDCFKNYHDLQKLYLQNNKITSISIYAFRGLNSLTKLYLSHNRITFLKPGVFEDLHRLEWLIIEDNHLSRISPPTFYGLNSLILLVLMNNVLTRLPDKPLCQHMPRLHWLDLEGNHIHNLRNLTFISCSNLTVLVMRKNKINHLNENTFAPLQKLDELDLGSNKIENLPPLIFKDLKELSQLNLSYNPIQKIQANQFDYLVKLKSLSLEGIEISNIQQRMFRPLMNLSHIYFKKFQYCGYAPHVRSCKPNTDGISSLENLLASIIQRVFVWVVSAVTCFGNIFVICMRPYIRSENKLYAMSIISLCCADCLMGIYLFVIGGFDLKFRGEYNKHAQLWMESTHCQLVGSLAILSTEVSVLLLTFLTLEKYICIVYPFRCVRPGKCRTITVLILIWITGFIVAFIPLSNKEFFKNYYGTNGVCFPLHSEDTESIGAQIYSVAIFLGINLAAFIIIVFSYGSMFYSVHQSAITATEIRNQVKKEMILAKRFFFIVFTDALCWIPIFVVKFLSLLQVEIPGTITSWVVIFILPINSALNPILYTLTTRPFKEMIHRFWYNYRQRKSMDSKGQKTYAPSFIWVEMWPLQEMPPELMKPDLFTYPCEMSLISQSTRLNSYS

The assay addresses Relaxin receptor 1 (Homo sapiens) (UniProt Q9HBX9). As to the kind of experiment: qHTS Assay for Agonists of the Relaxin Receptor RXFP1: RXFP1 Hit Validation.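 For activation: cAMP rise lowers the TR-FRET signal in lysed cells with PDE4 inhibitor present.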 Note: nearly all actives have a fitted effect of over 65% in size. The conditions noted are these: HEK293T-RXFP1 cAMP TR-FRET, 30 min; series mostly up to 115 µM. A general note: In qHTS, concentration-response curves come from the screen itself.
Turning to `Cn1c(=O)c2c(nc(SCC(=O)N3CCOCC3)n2C)n(C)c1=O`, the Potency entry is “inactive”.

Turning to `COc1ccc(/C=C2/SC(=O)N(CCC(=O)Nc3ccc(C)cc3)C2=O)cc1OC`, the Potency result was “inactive”.

As for `O=C(O)c1ccc(CN2C(=O)c3ccc(C(=O)O)cc3C2=O)cc1`, the Potency entry is “inactive”.

`O=C(Nc1ccccc1C(=O)Nc1ccc(F)cc1)c1ccco1`: the Potency entry was “inactive”.

Take `CC1(C)Cc2c(sc3c2c2ncnn2c2nnc(SCC(=O)NCc4ccco4)n32)CO1`: the Potency was 6.16 µM (active).

Consider `COc1ccccc1CNS(=O)(=O)c1cc(CN2C(=O)c3cccnc3C2=O)ccc1OC`, for which the Potency is 30.9 µM (active).

With `Cc1ccnc(NS(=O)(=O)c2ccc(N3C(=O)c4ccccc4C3=O)cc2)n1`, the Potency was 18.8 µM (active).

As to `O=C(OCc1nc2ccsc2c(=O)[nH]1)c1cccc(S(=O)(=O)N2CCOCC2)c1`, the Potency was 34.6 µM (active).

On to `CCOC(=O)CSc1nc(=O)n2cc(C)ccc2n1`, for which the Potency result was “inactive”.

Take `CC1C/C(=N\NC(N)=S)c2cc(Cl)ccc2S1` (stereo unspecified): the Potency result was “inactive”.

Turning to `CN(C)c1ccc2nc3c(=O)[nH]c(=O)nc-3n(CC(O)C(O)C(O)CO)c2c1` (stereo unspecified), the Potency result was “inactive”.

As for `CCn1c(=O)c2cc(C(=O)Nc3cccc(C(C)=O)c3)sc2c2ccccc21`, the Potency entry was “inactive”.

With `NC(=S)c1cc2ccc(O)cc2oc1=O`, the Potency was 7.74 µM (active).

With `O=C(NCc1nnc2c(C(F)(F)F)cc(Cl)cn12)c1cccnc1`, the Potency entry is “inactive”.

As to `CC(=O)Nc1c2c3c(cccc3n(C)c1=O)C(=O)c1ccccc1-2`, the Potency result was “inactive”.

Consider `O=C(Nc1ccccc1C(=O)NCc1ccco1)c1ccco1`, for which the Potency result was “inactive”.

As to `Cc1cc(NC(=O)CSc2ncnc3c2cnn3-c2cccc(Cl)c2)no1`, the Potency result was “inactive”.

As to `Cn1c2c(c(=O)n3ncnc13)CCCC2`, the Potency entry is “inactive”.

With `CN(C)c1ccc(C(=S)N2CCN(S(=O)(=O)c3ccccc3)CC2)cc1`, the Potency entry was “inactive”.

In the case of `O=C(NC1CCCCCC1)c1cc2c(=O)n3ccccc3nc2s1`, the Potency was 34.6 µM (active).

Consider `CC(C)C(=O)Nc1ccc(Nc2ccccc2)cc1`, for which the Potency entry was “inactive”.

Take `c1ccc(-c2nnc(-c3ccccn3)c(-c3ccccn3)n2)nc1`: the Potency entry was “inactive”.

Take `Cc1cc(C(=O)COC(=O)Cn2cnc3c2c(=O)n(C)c(=O)n3C)c(C)n1C`: the Potency was 30.9 µM (active).

Turning to `COc1ccc(C(=O)Nc2ccc(S(=O)(=O)Nc3onc(C)c3C)cc2)c(OC)c1`, the Potency is 5.95 µM (active).

As for `S=c1nc[nH]c2c1[nH]c1ccccc12`, the Potency is 6.9 µM (active).

Take `COc1ccccc1NC(=O)c1sc2nc3n(c(=O)c2c1C)CCC3`: the Potency entry was “inactive”.

On to `CC(C(=O)Nc1cccnc1)n1cc([N+](=O)[O-])cn1` (stereo unspecified), for which the Potency entry was “inactive”.

With `CC(C)c1ccccc1NC(=O)c1ccccc1NC(=O)C1CCCCC1`, the Potency result was “inactive”.

In the case of `c1ccc(COn2nnc3ccccc32)c(COn2nnc3ccccc32)c1`, the Potency entry is “inactive”.

On to `CC(=O)C1C(c2ccccc2)c2c(noc2C)CC1(C)O` (stereo unspecified), for which the Potency result is “inactive”.

On to `O=c1oc2cc(O)c(Cl)cc2c2ccccc12`, for which the Potency is 6.9 µM (active).

`CC(NC(=O)c1ccccc1NC(=O)c1ccco1)C(=O)O` (stereo unspecified): the Potency entry was “inactive”.

On to `CCc1cc2cc3c(cc2nc1SCC(=O)Nc1nccs1)OCO3`, for which the Potency is 17.3 µM (active).

For `COc1cccc(CNC(=O)c2ccc(CS(=O)Cc3ccc(C)cc3)o2)c1` (stereo unspecified), the Potency result was “inactive”.

Take `O=C(Nc1ccccc1C(=O)N1CCCCC1)c1ccco1`: the Potency result was “inactive”.

For `O=C(NCCOC(=O)c1ccc([N+](=O)[O-])cc1)c1cccnc1`, the Potency entry is “inactive”.

Values taken from PubChem BioAssay AID489012 (National Center for Advancing Translational Sciences (NCATS), 2010).
